Results: PubChem BioAssay (EPA / NIEHS)
Where “and” joins values, the source holds several entries; their conditions need not be identical. Identical values can stand only once. Records with an inconclusive call do not appear. Some structures have more than one record in an assay (separate samples or runs), and their calls can disagree. Calls of active or inactive are those of the source. How the source made its calls, unless noted: active means hit-call score of the fitted dose curve at least 0.9, where 1 is the maximum; inconclusive means response in the unintended direction; inactive means score below 0.9.

Tests used:
[1] = read-out: Cytochrome P450 3A4 (Homo sapiens) (UniProt P08684); assay: CLD_CYP3A4_24hr: CellzDirect (CLD) Gene Expression Assay for xenobiotic metabolism (CYP3A4) at 24 hours (AID 2283689)
Outline: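 Primary human hepatocytes from two donors dosed daily with fresh compound for two days, 0.2% DMSO vehicle. CYP3A4 mRNA at 24 hr by qNPA chemiluminescence; gain-of-signal fit versus DMSO, cytotoxicity flagged by morphology.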

[2] = read-out: organic anion transporter (SLCO1B1), SLCO1B1 (gene 10599); assay: CLD_SLCO1B1_24hr: CellzDirect (CLD) Gene Expression Assay for organic anion transporter (SLCO1B1) at 24 hours (AID 2283690)
Outline: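 Primary human hepatocytes (two donor preparations) dosed daily for two days with chemicals at multiple concentrations, 0.2% DMSO vehicle. SLCO1B1 mRNA at 24 h measured by qNPA chemiluminescence; induction fitted relative to DMSO.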

[3] = read-out: alkyl and aryl transferase (GSTA2), GSTA2 (gene 2939); assay: CLD_GSTA2_24hr: CellzDirect (CLD) Gene Expression Assay for alkyl and aryl transferase (GSTA2) at 24 hours (AID 2283693)
Outline: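 Primary human hepatocytes (two donor preparations) dosed daily for two days with chemicals at multiple concentrations (vehicle 0.2% DMSO); GSTA2 mRNA at 24 h measured by qNPA chemiluminescence, gain-of-signal versus DMSO.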

[4] = read-out: ABC Transporter (ABCB1), ABCB1 (gene 5243); assay: CLD_ABCB1_48hr: CellzDirect (CLD) Gene Expression Assay for ABC Transporter (ABCB1) at 48 hours (AID 2283695)
Outline: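 Primary human hepatocytes from two donor preparations dosed daily on two consecutive days with 0.2% DMSO vehicle. Harvest at 48 h. ABCB1 mRNA quantified by qNPA with chemiluminescence and fitted for gain of signal versus DMSO.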

[5] = read-out: glucuronosyltransferase (UGT1A1), UGT1A1 (gene 54658); assay: CLD_UGT1A1_24hr: CellzDirect (CLD) Gene Expression Assay for glucuronosyltransferase (UGT1A1) at 24 hours (AID 2283696)
Outline: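 Primary human hepatocytes from two donor preparations were dosed (0.2% DMSO vehicle) and harvested at 24 h; UGT1A1 mRNA induction was quantified by chemiluminescent qNPA, fitted as gain relative to DMSO.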

[6] = read-out: Cytochrome P450 2C19 (Homo sapiens) (UniProt P33261); assay: CLD_CYP2C19_48hr: CellzDirect (CLD) Gene Expression Assay for xenobiotic metabolism (CYP2C19) at 48 hours (AID 2283700);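 further: fitted upward so actives raise CYP2C19 mRNA above the 0.2% DMSO vehicle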
Outline: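 Primary human hepatocytes (two donor preparations) dosed daily for two days, harvested at 48 h; CYP2C19 mRNA induction measured by qNPA chemiluminescence. Gain-of-signal fitted relative to 0.2% DMSO vehicle as baseline.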

[7] = read-out: Cytochrome P450 2C9 (Homo sapiens) (UniProt P11712); assay: CLD_CYP2C9_48hr: CellzDirect (CLD) Gene Expression Assay for xenobiotic metabolism (CYP2C9) at 48 hours (AID 2283701; active means hit-call score of the fitted dose curve at least 0.9, where 1 is the maximum; inactive means score below 0.9)
Outline: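 Primary human hepatocytes (two donor preparations) dosed daily for two days with test chemicals, 0.2% DMSO vehicle; harvested at 48 h. mRNA induction quantified by qNPA chemiluminescence, fitted for gain of signal against DMSO baseline; cytotoxicity annotated from phase-contrast morphology.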

[8] = CLD_ACTIN_48hr: CellzDirect (CLD) Gene Expression Assay for Baseline Control (Actin) at 48 hours (AID 2283702)
Outline: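 Primary human hepatocytes (two donor preparations) dosed daily for two days with ToxCast chemicals at multiple concentrations versus 0.2% DMSO vehicle; harvested at 48 h. Actin mRNA measured as a background control by quantitative nuclease protection assay with chemiluminescence.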

[9] = read-out: xenobiotic metabolism (CYP1A2), CYP1A2 (gene 1544); assay: CLD_CYP1A2_48hr: CellzDirect (CLD) Gene Expression Assay for xenobiotic metabolism (CYP1A2) at 48 hours (AID 2283703)
Outline: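 Primary human hepatocytes from two donor preparations were dosed daily for two days at multiple concentrations in 0.2% DMSO vehicle. CYP1A2 mRNA was measured at 48 hours by chemiluminescent quantitative nuclease protection assay, with gain of signal fitted versus DMSO and cytotoxicity annotated from morphology.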

[10] = read-out: Broad substrate specificity ATP-binding cassette transporter ABCG2 (Homo sapiens) (UniProt Q9UNQ0); assay: CLD_ABCG2_48hr: CellzDirect (CLD) Gene Expression Assay for ABC Transporter (ABCG2) at 48 hours (AID 2283704)
Outline: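 Primary human hepatocytes from two donors, dosed daily for 2 days, 0.2% DMSO vehicle, several concentrations. ABCG2 mRNA at 48 h by qNPA chemiluminescence, gain fitted versus DMSO; cytotoxicity flagged by morphology.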

[11] = read-out: xenobiotic metabolism (CYP1A1), CYP1A1 (gene 1543); assay: CLD_CYP1A1_48hr: CellzDirect (CLD) Gene Expression Assay for xenobiotic metabolism (CYP1A1) at 48 hours (AID 2283705)
Outline: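 Primary human hepatocytes from two donors dosed daily for two days at multiple concentrations, 0.2% DMSO vehicle; CYP1A1 mRNA induction at 48 h by qNPA chemiluminescence. Cytotoxicity noted by phase-contrast morphology.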

[12] = read-out: organic anion transporter (SLCO1B1), SLCO1B1 (gene 10599); assay: CLD_SLCO1B1_48hr: CellzDirect (CLD) Gene Expression Assay for organic anion transporter (SLCO1B1) at 48 hours (AID 2283707)
Outline: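 Primary human hepatocytes from two donor preparations dosed daily for two days with multiple concentrations, 0.2% DMSO vehicle. SLCO1B1 mRNA at 48 h by quantitative nuclease protection assay, chemiluminescence; gain-of-signal fitted versus DMSO.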

[13] = read-out: alkyl and aryl transferase (GSTA2), GSTA2 (gene 2939); assay: CLD_GSTA2_48hr: CellzDirect (CLD) Gene Expression Assay for alkyl and aryl transferase (GSTA2) at 48 hours (AID 2283708);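 further: active means mRNA induction above DMSO vehicle baseline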
Outline: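 Primary human hepatocytes dosed daily for two days (0.2% DMSO vehicle), harvested at 48 h. GSTA2 mRNA induction measured by quantitative nuclease protection assay with chemiluminescent imaging, fitted for gain of signal relative to DMSO.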

[14] = read-out: glucuronosyltransferase (UGT1A1), UGT1A1 (gene 54658); assay: CLD_UGT1A1_48hr: CellzDirect (CLD) Gene Expression Assay for glucuronosyltransferase (UGT1A1) at 48 hours (AID 2283709);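 further: actives increase expression relative to DMSO so potency refers to induction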
Outline: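 Human primary hepatocytes dosed daily for two days (0.2% DMSO vehicle), harvested at 48 h. UGT1A1 mRNA induction measured by quantitative nuclease protection assay with chemiluminescence; gain of signal versus DMSO; cytotoxicity flagged from morphology.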

[15] = read-out: sulfotransferase (SULT2A), SULT2A1 (gene 6822); assay: CLD_SULT2A_48hr: CellzDirect (CLD) Gene Expression Assay for sulfotransferase (SULT2A) at 48 hours (AID 2283710);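 further: hits raise SULT2A1 transcript above the 0.2% DMSO vehicle baseline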
Outline: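 Primary human hepatocytes (two donor preparations) dosed daily for two days with chemicals at multiple concentrations, vehicle 0.2% DMSO; SULT2A1 mRNA induction at 48 h by quantitative nuclease protection assay, chemiluminescent read-out, fitted for gain of signal versus DMSO.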

[16] = read-out: HMG-CoA synthase (HMGCS2), HMGCS2 (gene 3158); assay: CLD_HMGCS2_48hr: CellzDirect (CLD) Gene Expression Assay for HMG-CoA synthase (HMGCS2) at 48 hours (AID 2283711)
Outline: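 Primary human hepatocytes from two donors dosed daily for two days, 0.2% DMSO vehicle. HMGCS2 mRNA measured 48 h after dosing by quantitative nuclease protection assay with chemiluminescent read-out; induction fitted relative to DMSO, cytotoxicity flagged by microscopy.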

[17] = STM_H9_OrnithineISnorm_perc: Stemina devTOX quickPredict H9 human embryonic stem cell (hESC)-based Assay for Ornithine (ORN) Metabolite Biomarker, Normalized (AID 2283712; active means hit-call score of the fitted dose curve at least 0.9, where 1 is the maximum; inactive means score below 0.9;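 further: ornithine released into spent medium during last day measured by mass spectrometry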)
Outline: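 Undifferentiated pluripotent H9 hESCs were exposed to compound for 72h, with media and compound replaced every 24h. Ornithine in final 24-h conditioned media was measured by UPLC-HRMS, normalized to 13C-labeled spike-in standard and to median 0.1% DMSO control.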

[18] = STM_H9_CystineISnorm_perc: Stemina devTOX quickPredict H9 human embryonic stem cell (hESC)-based Assay for Cystine (CYSS) Metabolite Biomarker, Normalized (AID 2283713; active means hit-call score of the fitted dose curve at least 0.9, where 1 is the maximum; inactive means score below 0.9)
Outline: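 Undifferentiated H9 hESCs were exposed to compound for 72h, with medium and compound replaced every 24h. Final-24h conditioned medium was deproteinized and analyzed by UPLC-HRMS. Cystine EIC area was normalized to spiked C13 standard and 0.1% DMSO median.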

[19] = CEETOX_H295R_MTT_cell_viability: Viability Assessment in the CeeTox HT-H295R MTT Assay (AID 2283718; active means hit-call score of the fitted dose curve at least 0.9, where 1 is the maximum; inactive means score below 0.9)
Outline: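 MTT reduction (0.5 mg/ml, 4 h at 37 C; absorbance at 570 and 650 nm) gave viability as background-corrected percent change versus controls. H295R cells had 48 h forskolin (10 uM) prestimulation, then 48 h chemical exposure at 0.1% DMSO.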

Cytochrome P450 2C19 (Homo sapiens), sequence (P33261 whole entry, looked up): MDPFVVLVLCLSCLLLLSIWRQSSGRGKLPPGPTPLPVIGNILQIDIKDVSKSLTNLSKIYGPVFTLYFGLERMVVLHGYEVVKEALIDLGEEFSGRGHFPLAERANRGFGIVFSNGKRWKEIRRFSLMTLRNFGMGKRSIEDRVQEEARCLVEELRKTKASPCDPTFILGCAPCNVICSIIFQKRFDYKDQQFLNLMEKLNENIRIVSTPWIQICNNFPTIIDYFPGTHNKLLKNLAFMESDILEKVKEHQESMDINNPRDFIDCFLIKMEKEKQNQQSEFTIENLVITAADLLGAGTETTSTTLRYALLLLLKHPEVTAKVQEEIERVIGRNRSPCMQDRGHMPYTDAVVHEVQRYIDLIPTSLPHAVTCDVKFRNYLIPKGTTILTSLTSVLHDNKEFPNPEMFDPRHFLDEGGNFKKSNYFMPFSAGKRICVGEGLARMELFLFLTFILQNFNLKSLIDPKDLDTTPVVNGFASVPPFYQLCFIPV
Broad substrate specificity ATP-binding cassette transporter ABCG2 (Homo sapiens), sequence (Q9UNQ0 whole entry, looked up): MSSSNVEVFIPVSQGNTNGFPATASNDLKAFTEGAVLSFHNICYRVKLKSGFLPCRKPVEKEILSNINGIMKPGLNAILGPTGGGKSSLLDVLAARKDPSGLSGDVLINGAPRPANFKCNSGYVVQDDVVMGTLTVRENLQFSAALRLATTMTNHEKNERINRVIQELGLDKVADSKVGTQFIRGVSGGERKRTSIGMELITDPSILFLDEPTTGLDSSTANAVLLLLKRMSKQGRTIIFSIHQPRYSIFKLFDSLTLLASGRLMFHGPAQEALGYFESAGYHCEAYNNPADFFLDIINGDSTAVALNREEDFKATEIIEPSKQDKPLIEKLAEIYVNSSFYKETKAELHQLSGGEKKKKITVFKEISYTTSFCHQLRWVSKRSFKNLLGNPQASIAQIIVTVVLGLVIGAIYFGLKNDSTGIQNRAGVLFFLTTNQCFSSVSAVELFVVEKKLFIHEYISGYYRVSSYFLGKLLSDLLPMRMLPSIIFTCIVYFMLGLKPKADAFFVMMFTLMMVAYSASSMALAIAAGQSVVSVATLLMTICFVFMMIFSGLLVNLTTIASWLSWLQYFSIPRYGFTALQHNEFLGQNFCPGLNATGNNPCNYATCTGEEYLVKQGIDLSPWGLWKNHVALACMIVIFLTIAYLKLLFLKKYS
Cytochrome P450 3A4 (Homo sapiens), sequence (P08684 whole entry, looked up): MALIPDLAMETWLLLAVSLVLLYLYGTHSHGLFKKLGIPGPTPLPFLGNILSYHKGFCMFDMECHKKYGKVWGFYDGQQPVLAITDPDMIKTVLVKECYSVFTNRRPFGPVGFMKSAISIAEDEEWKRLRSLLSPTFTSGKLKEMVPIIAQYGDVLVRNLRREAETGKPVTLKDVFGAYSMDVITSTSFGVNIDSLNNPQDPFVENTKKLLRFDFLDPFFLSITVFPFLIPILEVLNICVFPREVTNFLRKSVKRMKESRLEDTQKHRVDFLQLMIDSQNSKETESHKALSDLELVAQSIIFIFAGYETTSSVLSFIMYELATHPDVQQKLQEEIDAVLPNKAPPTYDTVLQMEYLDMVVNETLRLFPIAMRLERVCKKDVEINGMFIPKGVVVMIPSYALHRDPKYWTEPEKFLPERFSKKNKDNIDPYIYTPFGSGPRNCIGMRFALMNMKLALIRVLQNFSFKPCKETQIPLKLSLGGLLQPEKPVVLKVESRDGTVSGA

Q: With `COC(=O)C(C)Oc1ccc(Oc2ccc(Cl)cc2Cl)cc1` (stereo not drawn) as the compound, how does the AC50 [1] read?
A: The AC50 was 5.43 µM (active).

Q: What about the outcome [1] of the same compound?
A: The outcome was “inactive”.

Q: What about the outcome [2] of the same compound?
A: The outcome was “inactive”.

Q: And the outcome [3]?
A: The outcome was “inactive”.

Q: And the outcome [4]?
A: Its outcome is “inactive”.

Q: What about the outcome [5] of the same compound?
A: The outcome was “inactive”.

Q: What about the outcome [6] of the same compound?
A: Its outcome is “inactive”.

Q: And the outcome [7]?
A: Its outcome is “inactive”.

Q: What about the outcome [8] of the same compound?
A: Its outcome is “inactive”.

Q: And the AC50 [9]?
A: Its AC50 is 20 µM (active) and 12.1 µM (active).

Q: And the outcome [9]?
A: Its outcome is “inactive”.

Q: And the outcome [10]?
A: The outcome was “inactive”.

Q: What about the outcome [11] of the same compound?
A: Its outcome is “inactive”.

Q: What about the outcome [12] of the same compound?
A: The outcome was “inactive”.

Q: What about the outcome [13] of the same compound?
A: Its outcome is “inactive”.

Q: What about the AC50 [14] of the same compound?
A: The AC50 was 20 µM (active).

Q: What about the outcome [14] of the same compound?
A: The outcome was “inactive”.

Q: And the outcome [15]?
A: The outcome was “inactive”.

Q: What about the AC50 [16] of the same compound?
A: The AC50 was 35.6 µM (active).

Q: And the outcome [16]?
A: The outcome was “inactive”.

Q: What does the source list for `CCCCOC(=O)c1ccccc1C(=O)OCCCC`?
A: outcome [1]: inactive; outcome [3]: inactive; outcome [4]: inactive; outcome [5]: inactive; outcome [6]: inactive; outcome [7]: inactive; outcome [8]: inactive; AC50 [9]: 10.6 µM (active) and 11.1 µM (active); outcome [10]: inactive; outcome [11]: inactive; outcome [12]: inactive; outcome [13]: inactive; outcome [14]: inactive; outcome [15]: inactive; outcome [16]: inactive; AC50 [17]: 76.3 µM (active); AC50 [18]: 50 µM (active); outcome [19]: inactive

Q: For `Cc1cc(Cl)ccc1OCC(=O)O`, which outcome [1] is on record?
A: Its outcome is “inactive”.

Q: And the outcome [2]?
A: Its outcome is “inactive”.

Q: And the outcome [4]?
A: Its outcome is “inactive”.

Q: What about the outcome [5] of the same compound?
A: Its outcome is “inactive”.

Q: And the outcome [6]?
A: Its outcome is “inactive”.

Q: What about the outcome [7] of the same compound?
A: The outcome was “inactive”.

Q: And the outcome [8]?
A: The outcome was “inactive”.

Q: What about the outcome [9] of the same compound?
A: The outcome was “inactive”.

Q: And the outcome [10]?
A: Its outcome is “inactive”.

Q: What about the outcome [14] of the same compound?
A: The outcome was “inactive”.

Q: And the outcome [16]?
A: The outcome was “inactive”.

Q: What about the outcome [19] of the same compound?
A: Its outcome is “inactive”.

Q: Which results are given for `COc1cnc(OC)n2nc(NS(=O)(=O)c3c(OCC(F)F)cccc3C(F)(F)F)nc12`?
A: AC50 [1]: 2.42 µM (active); outcome [3]: inactive; outcome [4]: inactive; outcome [5]: inactive; outcome [6]: inactive; outcome [7]: inactive; outcome [8]: inactive; outcome [9]: inactive; outcome [11]: inactive; outcome [12]: inactive; outcome [13]: inactive; outcome [14]: inactive; outcome [15]: inactive

Q: Which results are given for `CCON=C(CC)C1=C(O)CC(c2c(C)cc(C)cc2C)CC1=O` (stereo not drawn)?
A: outcome [1]: inactive; outcome [2]: inactive; outcome [4]: inactive; outcome [5]: inactive; outcome [6]: inactive; outcome [7]: inactive; outcome [8]: inactive; outcome [9]: inactive; outcome [13]: inactive; outcome [14]: inactive; outcome [15]: inactive; outcome [16]: inactive; outcome [17]: inactive; outcome [18]: inactive; outcome [19]: inactive
